In PubChem BioAssay (Tox21):
Results filed as inconclusive are left out. Active and inactive are the calls of the source. Calls follow the shape of the dose curve; as a rule, active = well fitted curve in the direction sought with a large enough effect in the repeat runs; inconclusive = weak or mixed curves; inactive = no such curve, though single readings can be large; an effect the other way counts as inactive or inconclusive.

Columns and labels:
[1] = qHTS RealTime-Glo MT Cell Viability Assay in HepG2 cells - 24 hour (AID 1224867); also: nearly all actives have a fitted effect of over 50% in size
Outline: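 Cell number in HepG2 cultures estimated from NanoLuc luminescence generated by metabolic reduction of a prosubstrate by living cells. The homogeneous, nonlytic format allowed repeated reads at 0, 8, 16, 24, 32 and 40 h of compound exposure.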

[2] = qHTS RealTime-Glo MT Cell Viability Assay in HEK293 cells - 32 hour (AID 1224868); also: top concentration of the series differs between compounds; nearly all actives have a fitted effect of over 50% in size
Outline: (§1)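 Homogeneous bioluminescent viability format in HEK293 cells (600 cells/well). Following 5 h at 37 C/5% CO2, 23 nL compound was pintooled; the signal was measured repeatedly during 40 h incubation.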

[3] = A CellTox Green Cytotoxicity Assay to monitor cytotoxicity in HEK293 cells - 0 hour (AID 1224869); also: nearly all actives have a fitted effect of over 50% in size
Outline: (§2)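 Each value comes from one timepoint of a single continuous run in which HEK293 cells with CellTox Green were exposed to compound for up to 40 h at 37 C, dye fluorescence rising with cell death.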

[4] = qHTS RealTime-Glo MT Cell Viability Assay in HepG2 cells - 40 hour (AID 1224870); also: nearly all actives have a fitted effect of over 50% in size
Outline: (§3)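 Real-time viability: cells seeded at 600 per well together with NanoLuc and cell-permeant prosubstrate, compounds added after 5 h incubation. Luminescence tracked at 0, 8, 16, 24, 32 and 40 h of exposure.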

[5] = A CellTox Green Cytotoxicity Assay to monitor cytotoxicity in HEK293 cells - 40 hour (AID 1224871); also: nearly all actives have a fitted effect of over 45% in size
Outline: as §2

[6] = qHTS RealTime-Glo MT Cell Viability Assay in HEK293 cells - 16 hour (AID 1224872)
Outline: as §1

[7] = qHTS RealTime-Glo MT Cell Viability Assay in HEK293 cells - 40 hour (AID 1224874); settings: RealTime-Glo luminescence; max response: active compounds read low; also: nearly all actives have a fitted effect of over 50% in size
Outline: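 qHTS format; HEK293 cells with NanoLuc/prosubstrate reagent, 37 C/5% CO2 for 5 h pre-dosing; compounds 23 nL in DMSO; luminescence at each time point reflects viable cells.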

[8] = A CellTox Green Cytotoxicity Assay to monitor cytotoxicity in HEK293 cells - 24 hour (AID 1224875); also: series mostly up to about 77 µM; nearly all actives have a fitted effect of over 45% in size
Outline: as §2

[9] = qHTS RealTime-Glo MT Cell Viability Assay in HepG2 cells - 8 hour (AID 1224873); also: nearly all actives have a fitted effect of over 55% in size
Outline: as §3
% is scaled to controls: 0 for no effect and ±100 for the full control effect.

CCCCCCCCCCCCCCC(=O)NC(CO)CCCCCCCCCCCCCC (configuration not stated)
inactive: outcome [1] | Potency [2] | Potency [3] | outcome [4] | Potency [5] | Potency [6] | max response [7] 5.76% | Potency [8]

C/C(=C1\CCOC(=O)S1)N(C=O)Cc1cnc(C)nc1N
inactive: outcome [1] | Potency [2] | Potency [3] | outcome [4] | Potency [5] | Potency [6] | max response [7] 3.03% | Potency [8]

CC1(C)O[C@H]2CC(=O)OC[C@]23[C@H]2CC[C@@]4(C)[C@H](c5ccoc5)OC(=O)[C@H]5O[C@]54[C@]2(C)C(=O)C[C@@H]13
inactive: outcome [1] | Potency [2] | Potency [3] | outcome [4] | Potency [5] | Potency [6] | outcome [9] | max response [7] 3.36% | Potency [8]

CCCCCCCCCOC(=O)c1ccccc1C(=O)OCCCCCCCCC
inactive: outcome [1] | Potency [2] | Potency [3] | outcome [4] | Potency [5] | Potency [6] | max response [7] 2.9% | Potency [8]

Cc1cccc(Cl)c1
inactive: outcome [1] | Potency [2] | Potency [3] | outcome [4] | Potency [5] | Potency [6] | outcome [9] | max response [7] 0.996% | Potency [8]

COc1cc2c(cc1OC)CN(C(=O)[C@H](C)N[C@@H](CCc1ccccc1)C(=O)O)[C@H](C(=O)O)C2
inactive: outcome [1] | Potency [2] | Potency [3] | outcome [4] | Potency [5] | Potency [6] | outcome [9] | max response [7] 2.78% | Potency [8]

CC(N)CCCC(C)(C)O (configuration not stated)
inactive: outcome [1] | Potency [2] | Potency [3] | outcome [4] | Potency [5] | Potency [6] | outcome [9] | max response [7] 10% | Potency [8]

COc1cc(OC)nc(O[C@H](C(=O)O)C(OC)(c2ccccc2)c2ccccc2)n1
inactive: outcome [1] | Potency [2] | Potency [3] | outcome [4] | Potency [5] | Potency [6] | outcome [9] | max response [7] 4.04% | Potency [8]

COCCc1ccccn1
inactive: outcome [1] | Potency [2] | Potency [3] | outcome [4] | Potency [5] | Potency [6] | outcome [9] | max response [7] -3.81% | Potency [8]

Cc1c(Cl)cccc1Cl
inactive: outcome [1] | Potency [2] | Potency [3] | outcome [4] | Potency [5] | Potency [6] | max response [7] -1.25% | Potency [8]

CC1=C(O)C(=O)C(C)O1 (configuration not stated)
inactive: outcome [1] | Potency [2] | Potency [3] | outcome [4] | Potency [5] | Potency [6] | outcome [9] | max response [7] 2.72% | Potency [8]

CCCCOC(=O)[C@H](C)O
inactive: outcome [1] | Potency [2] | Potency [3] | outcome [4] | Potency [5] | Potency [6] | max response [7] 1.9% | Potency [8]

Cc1ccccc1C(N)=O
inactive: outcome [1] | Potency [2] | Potency [3] | outcome [4] | Potency [5] | Potency [6] | max response [7] 3% | Potency [8]

CC(O)CC(C)O (configuration not stated)
inactive: outcome [1] | Potency [2] | Potency [3] | outcome [4] | Potency [5] | Potency [6] | outcome [9] | max response [7] 0.995% | Potency [8]

O=C[O][Al]([O]C=O)[O]C=O
inactive: outcome [1] | Potency [2] | Potency [3] | outcome [4] | Potency [5] | Potency [6] | max response [7] 5.61%

C=C(C)C1CC=C(C)C(=O)C1 (configuration not stated)
inactive: outcome [1] | Potency [2] | Potency [3] | outcome [4] | Potency [5] | Potency [6] | outcome [9] | max response [7] 0.21% | Potency [8]

CC(C)=CCC/C(C)=C/COC=O
inactive: outcome [1] | Potency [2] | Potency [3] | outcome [4] | Potency [5] | Potency [6] | max response [7] 0.565% | Potency [8]

C[C@H]1[C@@H](c2ccccc2)NC(=O)N1C
inactive: outcome [1] | Potency [2] | Potency [3] | outcome [4] | Potency [5] | Potency [6] | max response [7] -8.69% | Potency [8]

CCCCOC(=O)C(C)O (configuration not stated)
inactive: outcome [1] | Potency [2] | Potency [3] | outcome [4] | Potency [5] | Potency [6] | outcome [9] | max response [7] 11.1% | Potency [8]

O=NN(CCCl)C(=O)NC1CCCCC1
inactive: outcome [1] | Potency [2] | Potency [3] | outcome [4] | Potency [5] | Potency [6] | max response [7] 1.88% | Potency [8]

CC(C)Cn1cnc2c1c(=O)n(C)c(=O)n2C
inactive: outcome [1] | Potency [2] | Potency [3] | outcome [4] | Potency [5] | Potency [6] | max response [7] 2.8% | Potency [8]

NCc1ccc(S(N)(=O)=O)cc1
inactive: outcome [1] | Potency [2] | Potency [3] | outcome [4] | Potency [5] | Potency [6] | outcome [9] | max response [7] 4.4% | Potency [8]

C[C@@H](O)C(=O)O
inactive: outcome [1] | Potency [2] | Potency [3] | outcome [4] | Potency [5] | Potency [6] | outcome [9] | max response [7] 3.5% | Potency [8]

CC(C)NC(=O)c1ccc(C=O)cc1
inactive: outcome [1] | Potency [2] | Potency [3] | outcome [4] | Potency [5] | Potency [6] | outcome [9] | max response [7] 0.577% | Potency [8]

Cc1ccc(N)cc1S(=O)(=O)O
inactive: outcome [1] | Potency [2] | Potency [3] | outcome [4] | Potency [5] | Potency [6] | outcome [9] | max response [7] 7.16% | Potency [8]

COP(=O)(O)OP(=O)(O)OC
inactive: outcome [1] | Potency [2] | Potency [3] | outcome [4] | Potency [5] | Potency [6] | max response [7] 5.3% | Potency [8]

CC(C)c1ccc(C=O)cc1
inactive: outcome [1] | Potency [2] | Potency [3] | outcome [4] | Potency [5] | Potency [6] | max response [7] 13.2%

CCCCSCCCC
inactive: outcome [1] | Potency [2] | Potency [3] | outcome [4] | Potency [5] | Potency [6] | max response [7] 1.22% | Potency [8]

CC(=O)OC1CCCCC1C(C)(C)C (configuration not stated)
inactive: Potency [2] | Potency [3] | outcome [4] | Potency [6] | max response [7] 3.56% | Potency [8]
